Several values for one entry are separate records, joined by “and”; a condition that tells them apart may be missing. Equal entries are not always repeated. Structures can show the parent of a compound that is named as a salt. The whole screen tested about 5,800 compounds, of which about 620 (11%) showed activity. The sample as a whole holds a higher share of actives than the screen did. Values without a mark were called inactive.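 Rule for the calls: active = score above a cut-off or among the top three wells of a plate; in these data no inactive exceeds 0.85.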
Test system: primary human hepatic stellate cells (donor 1)
Test: scaled lipid accumulation score (0 = DMSO-like, 1 = nortriptyline-like); higher = stronger HSC inactivation (lipid re-accumulation), active = hit call of the paper
Settings: 48 h
[1] = library stock concentration: 10 mM
[2] = library stock concentration: 400 uM
[3] = library stock concentration: 2 mM
[4] = library stock concentration: 3.33 mM
[5] = library stock concentration: 1 mM
[6] = library stock concentration: 80 uM

SMILES: CN(C)CCOc1cc(-c2cn[nH]c2)ccc1NC(=O)C1COc2ccccc2O1 (centres undefined) [listing 1 of 2 here]
- scaled lipid accumulation score [1]: 1.08 (active)

SMILES: CN(C)CCOc1cc(-c2cn[nH]c2)ccc1NC(=O)C1COc2ccccc2O1 (centres undefined) [listing 2 of 2 here]
- scaled lipid accumulation score [2]: ≤ -0.005
- scaled lipid accumulation score [3]: 0.383

SMILES: O=C(Nc1ccc(-c2cn[nH]c2)cc1)C1COc2ccccc2O1 (centres undefined) [Rho Kinase Inhibitor V]
- scaled lipid accumulation score [4]: ≤ 0

SMILES: CCCCCCCCCCCCCCCCCC=CC(=O)O [.DELTA.2-cis Eicosenoic Acid]
- scaled lipid accumulation score [5]: 0.011

SMILES: CCCCC/C=C\C/C=C\CC/C=C\CCCC(=O)OCC [Pinolenic Acid ethyl ester]
- scaled lipid accumulation score [5]: ≤ 0

SMILES: CC[C@]1(O)C[C@H]2CN(CCc3c([nH]c4ccccc34)[C@@](C(=O)OC)(c3cc4c(cc3OC)N(C)[C@H]3[C@@](O)(C(N)=O)[C@H](O)[C@]5(CC)C=CCN6CC[C@]43[C@@H]65)C2)C1.O=S(=O)(O)O
- scaled lipid accumulation score (library stock concentration: 9.7 mM): 1.52 (active)

SMILES: CCCCC[C@H](O)/C=C/[C@@H]1[C@H]2C/C(=C/CCCC(=O)O)C[C@H]2C[C@H]1O [Carbacyclin]
- scaled lipid accumulation score [5]: ≤ -0.021

SMILES: N=C(N)c1ccc(N2CCN(C3CCN(CC(=O)O)CC3)CC2)cc1
- scaled lipid accumulation score [1]: ≤ -0.006

SMILES: CCCCCCCCCCCCC/C=C/[C@@H](O)[C@H](CO)NC(=O)CCCCC [C-6 Ceramide]
- scaled lipid accumulation score [5]: ≤ 0

SMILES: CCCCC/C=C\C/C=C\C/C=C\C/C=C\CCCCN1C(=O)C=CC1=O [N-Arachidonyl Maleimide]
- scaled lipid accumulation score [5]: ≤ 0

SMILES: CCCCC[C@H](O)CC(=O)CCc1ccc(O)c(OC)c1 [6-Gingerol]
- scaled lipid accumulation score (library stock concentration: 17 mM): ≤ -0.014

SMILES: Cc1c(-c2cnccn2)ssc1=S [Oltipraz]
- scaled lipid accumulation score (library stock concentration: 8.8 mM): 0.01

SMILES: N[C@H](CO)C(=O)O [D-Serine]
- scaled lipid accumulation score [1]: ≤ 0

SMILES: CN1CCC(=C2c3ccccc3C=Cc3ccccc32)CC1 [Cyproheptadine]
- scaled lipid accumulation score (library stock concentration: 7 mM): 0.351

SMILES: CN1CCC(=C2c3ccccc3Sc3ccccc32)CC1 [Pimethixene maleate]
- scaled lipid accumulation score: 0.65
- scaled lipid accumulation score [1]: 0.656

SMILES: CN1CCC(=C2c3ccccc3CCc3cccnc32)CC1 [Azatadine dimaleate]
- scaled lipid accumulation score [4]: 0.004
- scaled lipid accumulation score [1]: 0.221

SMILES: Cl[H].CN1CC\C(=C(/c2c(cccc2)C=C3)\c(cccc4)c34)\CC1 [Cyproheptadine hydrochloride]
- scaled lipid accumulation score [1]: 1.04 (active)

SMILES: CN1CCC(=C2c3ccccc3C=Cc3ccccc32)CC1 [Cyproheptadine hydrochloride]
- scaled lipid accumulation score (library stock concentration: 6.2 mM): 0.686

SMILES: CN1CCC(=C2c3ccccc3C=Cc3ccccc32)CC1
- scaled lipid accumulation score [1]: 1.32 (active)

SMILES: C(=C(/CC1)\CCN1C)(/c2c3cccc2)\c4c(cccc4)C=C3.Cl [Cyproheptadine hydrochloride]
- scaled lipid accumulation score [1]: 0.933 (active)

SMILES: CN1CCC(=C2c3ccccc3C=Cc3ccccc32)CC1 [Cyproheptadine HCl]
- scaled lipid accumulation score [4]: 0.629
- scaled lipid accumulation score [1]: 0.63

SMILES: Cl.C(=C(\CCN(C)C1)/C1)(/c2c(cccc2)C=C3)\c4c3cccc4 [Cyproheptadine hydrochloride]
- scaled lipid accumulation score: 0.968 (active)

SMILES: CN1CCC(=C2c3ccccc3CCc3cccnc32)CC1
- scaled lipid accumulation score [1]: 0.464

SMILES: C#C[C@]1(OC(C)=O)CC[C@H]2[C@@H]3CCC4=CC(=NO)CC[C@@H]4[C@H]3CC[C@@]21CC (mixture of isomers) [Norgestimate]
- scaled lipid accumulation score (library stock concentration: 5.4 mM): ≤ 0

SMILES: CC1COCCN1c1cc(C2(S(C)(=O)=O)CC2)nc(-c2cccc3[nH]ccc23)n1 (centres undefined)
- scaled lipid accumulation score [4]: ≤ 0
- scaled lipid accumulation score [1]: ≤ -0.001

SMILES: CCCCC(F)(F)[C@@]1(O)CC[C@H]2[C@@H](CC(=O)[C@@H]2CCCCCCC(=O)O)O1 [Lubiprostone]
- scaled lipid accumulation score [4]: ≤ 0
- scaled lipid accumulation score [1]: ≤ 0

SMILES: CCCCC/C=C\C/C=C\CCCCCCCC(=O)OCC(O)CO (centres undefined) [1-Linoleoyl Glycerol]
- scaled lipid accumulation score [5]: ≤ 0

SMILES: C=C1C[C@H](O)[C@H](C/C=C\CCCC(=O)O)[C@H]1/C=C/[C@@H](O)CCCCC [11-deoxy-11-methylene Prostaglandin D2]
- scaled lipid accumulation score [5]: ≤ 0

SMILES: CCC(C)C(COC(Cc1ccccc1)C(=O)NC(CCS(C)(=O)=O)C(=O)OC(C)C)NCC(N)CS (centres undefined)
- scaled lipid accumulation score (library stock concentration: 7.9 mM): 0.195

SMILES: CC(C)(C)CC(C)(C)c1cc(Cc2cc(C(C)(C)CC(C)(C)C)cc(-n3nc4ccccc4n3)c2O)c(O)c(-n2nc3ccccc3n2)c1
- scaled lipid accumulation score [1]: ≤ 0

SMILES: CCCCC[C@@H](O)[C@H]1C(=O)O[C@H](C)[C@@H](O)/C=C/C=C/C=C/C=C/C=C(\C)[C@@H](O)C[C@H](O)C[C@H](O)C[C@H](O)C[C@H](O)C[C@H](O)C[C@@H]1O [Filipin]
- scaled lipid accumulation score (library stock concentration: 3.1 mM): 0.029

SMILES: CCCCC[C@@H](O)[C@H]1C(=O)O[C@H](C)[C@@H](O)/C=C/C=C/C=C/C=C/C=C(\C)[C@@H](O)C[C@H](O)C[C@H](O)C[C@H](O)C[C@H](O)C[C@H](O)C[C@@H]1O [Filipin III]
- scaled lipid accumulation score [5]: 0.021

SMILES: COc1ccc2c(c1)c(CC(=O)SC[C@H](NC(C)=O)C(=O)OCCCCO[N+](=O)[O-])c(C)n2C(=O)c1ccc(Cl)cc1 [NO-Indomethacin]
- scaled lipid accumulation score [5]: ≤ 0

SMILES: C[C@@H]1C[C@H]2[C@@H]3CCC4=CC(=O)C=C[C@]4(C)[C@@]3(Cl)[C@@H](O)C[C@]2(C)[C@@]1(OC(=O)c1ccco1)C(=O)CCl [Mometasone furoate]
- scaled lipid accumulation score: 0.136
- scaled lipid accumulation score [4]: 0.086
- scaled lipid accumulation score [1]: 0.519

SMILES: COc1cc(Nc2c(C#N)cnc3cc(OCCCN4CCN(C)CC4)c(OC)cc23)c(Cl)cc1Cl [Bosutinib (SKI-606) (0.4 mM)]
- scaled lipid accumulation score [2]: ≤ -0.005

SMILES: CCN1CCC(n2cc(CNc3cc(Cl)c4ncc(C#N)c(Nc5ccc(F)c(Cl)c5)c4c3)nn2)CC1 [listing 1 of 2 here]
- scaled lipid accumulation score [6]: ≤ -0.009
- scaled lipid accumulation score [2]: ≤ -0.009
- scaled lipid accumulation score [3]: ≤ -0.009

SMILES: COc1cc(Nc2c(C#N)cnc3cc(OCCCN4CCN(C)CC4)c(OC)cc23)c(Cl)cc1Cl [Bosutinib (SKI-606) (2 mM)]
- scaled lipid accumulation score [3]: 0.096

SMILES: CCN1CCC(n2cc(CNc3cc(Cl)c4ncc(C#N)c(Nc5ccc(F)c(Cl)c5)c4c3)nn2)CC1 [listing 2 of 2 here]
- scaled lipid accumulation score [1]: 1.15 (active)

SMILES: COc1cc(Nc2c(C#N)cnc3cc(OCCCN4CCN(C)CC4)c(OC)cc23)c(Cl)cc1Cl [Bosutinib (SKI-606)]
- scaled lipid accumulation score [4]: 0.374
- scaled lipid accumulation score [1]: 0.395

SMILES: COc1cc(Nc2c(C#N)cnc3cc(OCCCN4CCN(C)CC4)c(OC)cc23)c(Cl)cc1Cl [Bosutinib]
- scaled lipid accumulation score [6]: ≤ -0.016
- scaled lipid accumulation score [2]: ≤ -0.016
- scaled lipid accumulation score [3]: ≤ -0.016
- scaled lipid accumulation score [1]: ≤ -0.016

SMILES: COc1cc(Nc2c(C#N)cnc3cc(OCCCN4CCN(C)CC4)c(OC)cc23)c(Cl)cc1Cl [Bosutinib (SKI-606) (10 mM)]
- scaled lipid accumulation score [1]: 0.388

SMILES: CC(C)c1ccccc1S(=O)(=O)c1cc(N)c2ncccc2c1[N+](=O)[O-]
- scaled lipid accumulation score [1]: 0.26

SMILES: CC(C)c1ccc(C(=O)c2cccs2)c(SCCCCCCCCN(C)C)n1.O=C(O)C(=O)O
- scaled lipid accumulation score [1]: 1.24 (active)

SMILES: CC(C(=O)O)c1ccc(C(=O)c2cccs2)cc1 (centres undefined) [Suprofen]
- scaled lipid accumulation score: ≤ 0
- scaled lipid accumulation score [4]: ≤ 0
- scaled lipid accumulation score (library stock concentration: 7.7 mM): ≤ 0
- scaled lipid accumulation score [1]: 0.024 and ≤ 0

SMILES: O=C(O)COc1ccc(C(=O)c2cccs2)c(Cl)c1Cl [Tienilic Acid]
- scaled lipid accumulation score [5]: ≤ 0

SMILES: CC12CCC(CC1=O)C2(C)C (centres undefined) [Camphor (1r)]
- scaled lipid accumulation score (library stock concentration: 13.1 mM): ≤ -0.001

SMILES: CO[C@H]1O[C@@H]2O[C@@]3(C)CC[C@H]4[C@H](C)CC[C@@H]([C@H]1C)[C@@]24OO3 [Artemether]
- scaled lipid accumulation score [4]: ≤ 0
- scaled lipid accumulation score [1]: ≤ 0 and 0.024

SMILES: CO[C@H]1O[C@@H]2O[C@@]3(C)CC[C@H]4[C@H](C)CC[C@@H]([C@H]1C)[C@@]24OO3
- scaled lipid accumulation score [1]: ≤ 0

SMILES: CN1CC[C@@H](c2c(O)cc(O)c3c(=O)cc(-c4ccccc4Cl)oc23)[C@@H]1CO
- scaled lipid accumulation score [4]: ≤ -0.009
- scaled lipid accumulation score [1]: 0.465

SMILES: CN1CCN(S(=O)(=O)c2ccc(-c3cnc(N)c(C(=O)Nc4cccnc4)n3)cc2)CC1 [listing 1 of 2 here]
- scaled lipid accumulation score [1]: 1.02 (active)

SMILES: CS(=O)(=O)c1ccc(C(=O)Nc2ccc(Cl)c(-c3ccccn3)c2)c(Cl)c1 [Vismodegib (GDC-0449)]
- scaled lipid accumulation score [4]: 0.002
- scaled lipid accumulation score [1]: ≤ 0

SMILES: CS(=O)(=O)c1ccc(-c2cnc(N)c(C(=O)Nc3ccccc3)n2)cc1 [listing 1 of 2 here]
- scaled lipid accumulation score [6]: 0.017
- scaled lipid accumulation score [2]: ≤ 0
- scaled lipid accumulation score [3]: ≤ 0
- scaled lipid accumulation score [4]: 0.225
- scaled lipid accumulation score [1]: 0.489

SMILES: CS(=O)(=O)c1ccc(-c2cnc(N)c(C(=O)Nc3ccccc3)n2)cc1 [listing 2 of 2 here]
- scaled lipid accumulation score [1]: 0.907 (active)

SMILES: CN(C)c1nc(N)c(C(=O)Nc2cccnc2)nc1Cl [ACDPP hydrochloride]
- scaled lipid accumulation score [1]: ≤ -0.001

SMILES: CN1CCN(S(=O)(=O)c2ccc(-c3cnc(N)c(C(=O)Nc4cccnc4)n3)cc2)CC1 [listing 2 of 2 here]
- scaled lipid accumulation score [4]: 0.821

SMILES: Cl.O=C([O-])c1ccc(-c2c3nc(c(-c4ccc(C(=O)O)cc4)c4nc(c(-c5ccc(C(=O)O)cc5)c5ccc([nH]5)c(-c5ccc(C(=O)[O-])cc5)c5ccc2[n-]5)C=C4)C=C3)cc1.[Mn+3] [MnTBAP chloride]
- scaled lipid accumulation score (library stock concentration: 5.7 mM): ≤ -0.012

SMILES: Cc1cn([C@H]2O[C@@H](CO)[C@H](O)[C@H]2F)c(=O)[nH]c1=O [Clevudine]
- scaled lipid accumulation score [4]: ≤ 0
- scaled lipid accumulation score [1]: ≤ 0

SMILES: O=C(CCC/C=C\C[C@H]1C(=O)C[C@@H](O)C1/C=C/[C@@H](O)CCc1ccccc1)NC(CO)CO (some centres undefined) [17-phenyl trinor Prostaglandin E2 serinol amide]
- scaled lipid accumulation score [5]: ≤ 0

SMILES: NC(=O)N[C@@H](CCC(=O)O)C(=O)O
- scaled lipid accumulation score [1]: ≤ 0

From the supplement of paper PMC9135407
